Only some compounds are listed: those with a hit (about 3.8% of all), similar ones and a draw of the others.
S2 tox = cell viability loss in ATXN counter-screen | Potency, µM (top dose mostly 56.7 µM), actives largely listed as cytotoxic | actives 0.49% (n = 400,000) | S2 cells (HEK-293 line with an ATXN2-luciferase reporter) viability, CellTiter-Fluor protease fluorescence, 24 h; further: nearly all actives have a fitted effect of over 40% in size
Nrf2 block = Nrf2 pathway inhibition; Potency, µM (highest dose often 46 µM), most hits filed as inhibitors; actives 2.1% (n = 360,000); A549 ARE-Fluc reporter, luciferase luminescence, 18-24 h; further: nearly all actives have a fitted effect of over 60% in size
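Nrf2 activity is the BugLite luminescence, read 15 min after reagent at room temperature, following CellTiter-Fluor cytotoxicity readout (30 min, 37C). Compound titrations were applied for 18-24 h to 5000 A549 ARE_Fluc cells/well in 5% FBS OPTI-MEM.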
ATXN2 expr inh = inhibitors of ATXN2 expression | HEK-293 ATXN2-luciferase reporter, luminescence, 24 h | Potency, µM (series often up to 57 µM), hits mostly inhibitors | actives 0.72% (n = 360,000) | AID 1745845; further: nearly all actives have a fitted effect of over 55% in size
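ATXN2-luciferase reporter cells (luciferase flanked by upstream and downstream ATXN2 gene portions) were treated 24 h at 37 °C with compounds at up to 57 uM. SteadyGlo luminescence gave expression; GF-AFC fluorescence gave viability.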
A549 tox = A549 cytotoxicity, counter-screen for Nrf2 inhibitors; A549 ARE-Fluc cells, CellTiter-Fluor viability, 18-24 h; Potency, µM (highest dose often 46 µM), hits mostly inhibitors; actives 0.16% (n = 390,000); AID 504648
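A549 ARE-Fluc cells in 5% FBS OPTI-MEM, 5000 cells/well, rested 2 h then exposed to compounds in concentration-response for 18-24 h at 37 °C. Viability by CellTiter-Fluor fluorescence (Ex 405/Em 525) after 30 min; luciferase luminescence (BugLite, 15 min, RT) read afterwards.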
TGFb inhibitor = inhibitors of TGF-b signaling. Potency, µM (series often up to 46.1 µM), usual class: inhibitors. AID 588855. HepG2 CAGA-GFP TGF-b/SMAD3 reporter, GFP fluorescence, 18 h; TGF-beta stimulated, 500 pg/mL final. actives 1.2% (n = 410,000); further: nearly all actives have a fitted effect of over 65% in size
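Inhibition of TGF-beta-driven CAGA-GFP reporter expression in HEPG2 cells is measured by cellular GFP fluorescence after 18 h stimulation with 500 pg/mL recombinant TGF-beta in 1% FBS medium at 37 degrees C.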
HepG2 tox = counter-screen for TGF-b inhibitors: cytotoxicity in HepG2 cells; HepG2 CAGA-GFP viability, ATP luminescence, 18 h; Potency, µM (series often up to 46.1 µM), actives largely listed as cytotoxic; actives 0.76% (n = 410,000); AID 588856
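HepG2 CAGA-GFP cells (1000/well, DMEM with 1% FBS) received compound, then TGF-beta at 500 pg/mL final, and were incubated 18 hours at 37 degrees C. Viability was read by CellTiter-Glo luminescence. Media-only wells were set as complete cell-killing and DMSO as no toxicity.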
A number is an active result; [ ] = dose if it differs, or a comment. The call rests on the fitted dose curve; in most records, active means well fitted curve in the direction sought with a large enough effect; inconclusive means small, poorly fitted or top-dose-only effect, or another doubt; inactive means no such curve, though single readings can be large; an effect the other way counts as inactive or inconclusive.

For Cc1ccc(-n2nc3ccc(NC(=O)c4cc5ccccc5o4)cc3n2)cc1 the results were S2 tox inactive, Nrf2 block inactive, ATXN2 expr inh inactive, A549 tox inactive, TGFb inhibitor inactive and HepG2 tox inactive.
Screening CCN(CC)S(=O)(=O)c1ccc(N2CCCC2)c(NC(=O)c2ccc(N3CCCC3=O)cc2)c1 returned S2 tox inactive, Nrf2 block inactive, ATXN2 expr inh inactive, A549 tox inactive, TGFb inhibitor inactive and HepG2 tox inactive.
C#CCN1C=CC(=O)[C@@H](OC(=O)Nc2ccc(Br)cc2)[C@H]1c1ccccc1Br was read as S2 tox inconclusive, Nrf2 block inconclusive, ATXN2 expr inh inconclusive, A549 tox inactive, TGFb inhibitor 12.6µM and HepG2 tox inactive.
C[C@H]1CN([C@@H](C)CO)C(=O)CCCn2nncc2CO[C@H]1CN(C)S(=O)(=O)c1ccc(F)cc1 was read as S2 tox inactive, ATXN2 expr inh inactive, TGFb inhibitor inactive and HepG2 tox inactive.
`CC1CC=CC2C1C(=O)N(Cc1ccccc1)C2c1ccc(C(F)(F)F)cc1` (stereo unspecified) gave Nrf2 block inactive, A549 tox inactive, TGFb inhibitor inconclusive and HepG2 tox inactive.
For CC(NC(=S)Nc1ccc(OC(F)F)c(Cl)c1)C(C)(C)C (stereo unspecified) the results were S2 tox inactive, Nrf2 block inconclusive, ATXN2 expr inh inactive[11.3 µM], A549 tox inactive, TGFb inhibitor 13µM and HepG2 tox inactive.
Cc1ccc(C(=O)c2oc3ccccc3c2NC(=O)c2cc(-c3cc(C)ccc3O)n[nH]2)cc1 was read as S2 tox inactive, Nrf2 block 26µM, ATXN2 expr inh inactive, A549 tox inactive, TGFb inhibitor inactive and HepG2 tox inactive.
`CSc1ccc(CNC(=O)CN2C(=O)C3CCCCN3c3ccc(C(=O)N4CCCC4)cc32)cc1` (stereo unspecified) gave S2 tox inactive, ATXN2 expr inh inactive, A549 tox inactive, TGFb inhibitor inactive and HepG2 tox inactive.
For O=S(=O)(c1ccc(-c2csc(Nc3ccc(Br)cc3)n2)cc1)N1CCCC1 the results were S2 tox inactive, Nrf2 block 8.2µM, ATXN2 expr inh inactive, A549 tox inactive, TGFb inhibitor inactive and HepG2 tox inactive.
Cc1ccc(S(=O)(=O)N2CC3(O)CN(C(=O)OC(C)C)N(C(=O)OC(C)C)CC3(OC(=O)Nc3cccs3)C2)cc1 (stereo unspecified) was read as S2 tox inconclusive, ATXN2 expr inh inactive, TGFb inhibitor 13µM and HepG2 tox inactive.
Screening CCOC(=O)C1CCCN(C(=O)c2ccc3c(c2)C(C)(C)CCC3(C)C)CC1 (stereo unspecified) returned S2 tox inactive, ATXN2 expr inh inactive, TGFb inhibitor 14µM and HepG2 tox inactive.
For COC(=O)c1ccccc1NC(=O)Nc1ccc(Cl)cn1 the results were S2 tox inconclusive, Nrf2 block inconclusive, ATXN2 expr inh inactive, A549 tox inactive, TGFb inhibitor inactive and HepG2 tox inactive.
`Cc1ccc(OCC(O)Cn2c3ccccc3c3ccccc32)cc1` (stereo unspecified) gave S2 tox inactive, Nrf2 block inconclusive, ATXN2 expr inh inactive, A549 tox inactive, TGFb inhibitor inconclusive and HepG2 tox inactive.
Screening Cc1ccc(NC(=O)N2CCN(Cc3ccc4c(c3)OCO4)CC2)cc1 returned S2 tox inactive, Nrf2 block inconclusive, ATXN2 expr inh inactive, A549 tox inconclusive, TGFb inhibitor inconclusive and HepG2 tox inactive.
For CCOc1ccc(NC(=O)Nc2cccc(C(=O)O)c2)cc1 the results were S2 tox inactive, Nrf2 block inconclusive, ATXN2 expr inh 1µM, A549 tox inactive, TGFb inhibitor inactive and HepG2 tox inactive.
`O=C([O-])c1ccccc1-[n+]1c(-c2ccccc2)cc(-c2ccccc2)cc1-c1ccccc1` gave S2 tox inactive, Nrf2 block inactive, ATXN2 expr inh inactive, A549 tox inactive, TGFb inhibitor inconclusive and HepG2 tox inactive.
Screening Cc1ccccc1Nc1nnc(SCc2cc([N+](=O)[O-])cc3c2OCOC3)s1 returned S2 tox inactive, Nrf2 block 25.9µM, ATXN2 expr inh inactive, A549 tox inactive, TGFb inhibitor inactive and HepG2 tox inactive.
`CCCCN(CCCNC(=O)c1cc(Nc2cccc(SC)c2)nc2ccccc12)Cc1ccccc1` gave Nrf2 block inconclusive, A549 tox inconclusive, TGFb inhibitor 15.8µM and HepG2 tox 12.6µM.
COc1ccc(N(CC(=O)Nc2cc(C)ccc2OC)S(=O)(=O)c2c(C)noc2C)cc1 was read as S2 tox inactive, Nrf2 block 8.2µM, ATXN2 expr inh inactive, A549 tox inconclusive, TGFb inhibitor inconclusive and HepG2 tox inactive.
Cc1ccc(NC(=O)COc2ccc(/C=N/NC(=O)CSCc3ccccc3)cc2)cc1 was read as S2 tox inactive, Nrf2 block inconclusive, ATXN2 expr inh inactive, A549 tox inconclusive, TGFb inhibitor inactive and HepG2 tox inactive.
Screening CCn1c(-c2ccccc2)csc1=Nc1ccc(S(=O)(=O)O)cc1 returned S2 tox inactive, Nrf2 block inactive, ATXN2 expr inh inactive, A549 tox inactive, TGFb inhibitor inactive and HepG2 tox inactive.
CCc1cccc(C)c1Nc1c(-c2ccc(SC)cc2)nc2sccn12 was read as Nrf2 block inactive, A549 tox inactive, TGFb inhibitor 20µM and HepG2 tox inactive.
Cc1c(C(C)C)c(=O)n(-c2ccc(S(=O)(=O)NC(C)C)cc2)n1C was read as S2 tox inactive, Nrf2 block 18µM, ATXN2 expr inh inactive[11.3 µM], A549 tox inactive, TGFb inhibitor inactive and HepG2 tox inactive.
`CC(=O)Nc1ccc(C(=O)N/N=C/c2cc(Br)cc(Br)c2O)cc1` gave S2 tox inactive, Nrf2 block 15µM, ATXN2 expr inh 25µM, A549 tox inactive, TGFb inhibitor inconclusive and HepG2 tox inactive.
C#CCNC(=O)C[C@@H]1C[C@@]2(C(=O)OCC)CCCC=C2N(Cc2ccc(Cl)cc2Cl)C1=O was read as S2 tox inconclusive and ATXN2 expr inh inactive.
For COc1ccc(CCNc2ccc(N3C(=O)CC(C)C3=O)cc2[N+](=O)[O-])cc1 (stereo unspecified) the results were S2 tox inactive, Nrf2 block inactive, ATXN2 expr inh inactive, A549 tox inactive, TGFb inhibitor inactive and HepG2 tox inactive.
Screening CCCN1C(C(=O)c2ccccc2)=C(OC(=O)COc2ccc(C)cc2)c2ccccc2S1(=O)=O returned Nrf2 block 18.4µM, A549 tox inconclusive, TGFb inhibitor inconclusive and HepG2 tox inactive.
Screening COC(=O)c1cc(OC)c(OC)cc1NC(=O)c1ccc2c(c1)CCN2S(C)(=O)=O returned S2 tox inactive, Nrf2 block inactive, ATXN2 expr inh inactive, A549 tox inactive, TGFb inhibitor inactive and HepG2 tox inactive.

Bioassay records (PubChem BioAssay)
